TWEAK Fn14 block: inhibitors of TWEAK-Fn14 signaling, primary screen, luciferase reporter cells, uHTS; AID 1159606, 2016; 360,000 tested, 2% active; inhibition, % at 10 µM; TWEAK-stimulated Fn14 reporter cells, luciferase luminescence, 8 h; in the data active = inhibition above about 50%
Shn3 3UTR inh: reduction of Shn3 3'UTR firefly luciferase signal, primary screen, Schnurri-3 inhibitor project, cell-based, Clone20 osteoblasts, set 2; Clone20 osteoblast Shn3 3'UTR firefly luciferase, 24 h; inhibition, % at 12.5 µM; 360,000 tested, 0.52% active; AID 588674, 2011;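 active = mean inhibition of at least 75% with every replicate also reaching 75%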;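 note: 0% = median of neutral control wells and 100% = pilot-screen positive control compound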
Peg3 promoter: Peg3 promoter-driven luciferase inhibitors, primary screen, cell-based, HeLa, luciferase luminescence | 360,000 tested, 1.7% active | AID 588405, 2011 | HeLa PEG-Prom luciferase reporter, overnight | inhibition, % at 20 µM;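 active = inhibition of at least 50% at 20 µM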
TRPM1 prom inh: inhibitors of MITF-dependent TRPM1 promoter reporter, primary screen, cell-based, SK-MEL-5, single point, luciferase. AID 488899, 2010. inhibition, % at 12.5 µM. SK-MEL-5 TRPM1 promoter luciferase, 24 h. 330,000 tested, 0.83% active;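 active = mean inhibition across replicates of 60% or more, whatever share of single replicates reaches that level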
EBV LMP1 NFkB: EBV LMP1-driven NF-kappaB luciferase reporter inhibitors, primary screen, cell-based, luminescence, single point; 350,000 tested, 0.69% active; inhibition, % at 12.5 µM; LMP1-induced NF-kappaB luciferase reporter cells; in the data active = inhibition above about 41%;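 note: 0% = neutral control wells and 100% = reference inhibitor control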
TROY NFkB inh: inhibitors of TROY-driven NF-kB signaling, primary screen, Q293 LMP1-TROYcd cells, NF-kB luciferase, uHTS; 360,000 tested, 0.98% active; inhibition, % at 10 µM; Q293 LMP1-TROYcd NF-kB luciferase reporter, 4 h; AID 1347056, 2019;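 active = compounds whose plate-normalised and pattern-corrected inhibition of the luciferase reporter signal at the single screening dose is 50% or more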
Active calls of the source: *; · = not tested or not shown. Most compounds without a hit are left out; they make up all but 4.1% or so of the library.

SMILES	TWEAK Fn14 block	Shn3 3UTR inh	Peg3 promoter	TRPM1 prom inh	EBV LMP1 NFkB	TROY NFkB inh
CCOC(=O)c1ccc(NC(=O)c2c(NC(=O)CCC(=O)O)sc3c2CCCCC3)cc1	74*	-15	-12	-6	-4	33
N#C/C(=C\c1ccc(Sc2ccccc2)o1)c1nc2ccccc2[nH]1	-6	-60	-269	-116	-12	-11
COC1(OC)C=CC(=O)C=C1NC(=O)c1ccccc1OC(C)=O	63*	26	50*	31	-6	5
O=C(NC(=S)Nc1cccc2[nH]ncc12)c1ccccc1	45	-53	-215	-62	8	-8
Cc1cccc(NC(=O)CSc2nc3ccccc3c(=O)n2C)c1C	40	87*	19	·	14	23
Cc1c(C#N)c(NC(=O)CCl)n(Cc2ccc(F)cc2)c1C	23	39	58*	66*	-45	13
CCCCC(=O)Nc1cc(N(C)C)nc2ccccc12	-3	-5	11	9	1	-9
COc1cc(NC2c3ccccc3C(=O)N2Cc2ccc3c(c2)OCO3)cc(OC)c1 (stereo not drawn)	-10	14	8	-6	4	-3
NC(c1ccccc1)c1csc(NC(=O)Nc2cccc(Cl)c2)n1 (stereo not drawn)	24	0	108*	·	·	15
CCc1noc(C)c1C(=O)NCCN1C(=O)S/C(=C\c2ccc(OC)cc2)C1=O	-7	28	-168	-33	-3	-20
CCc1ccc(NC(=O)COC(=O)Cn2cnc3ccccc32)cc1	-13	5	-26	-6	2	7
CCOCCCNC(=O)c1ccccc1OC1CCN(S(C)(=O)=O)CC1	6	-10	-6	-11	-43	-1
C#CCOCCOCCOCCNc1nc(N2CCN(C(=O)Cn3cc(CCO)nn3)CC2)nc(N2CCN(C(=O)[C@H](Cc3ccc(O)cc3)n3cc(CCO)nn3)CC2)n1	-3	-11	-6	-5	-5	-10
O=C(CCN1C(=O)/C(=C\c2ccccc2)SC1=S)N1CCCCC1	26	-36	94*	-6	-8	-28
CC(C)Oc1ccc(C(=O)NN2C(=O)NC3(CCCCC3)C2=O)cc1	-11	-27	-47	-8	-4	-3
Cc1ccc(C(=O)CSc2nccn2-c2ccccc2)cc1	4	-8	-141	-29	-7	51*
O=C(c1cc2ccccc2o1)N1CCN(c2ccccn2)CC1	-8	21	-39	-11	-3	-12
COc1ccc(NC(=O)CN2C(=O)COc3ccc(S(=O)(=O)N4CCCCC4)cc32)c(OC)c1	-1	-5	14	4	-6	-25
CCOC(=O)C1CCN(C(=O)/C=C/c2ccccc2OC)CC1	59*	-16	-13	14	-17	-9
CCC(CC)CC1CN2CCc3cc(OC)c(OC)cc3C2CC1(O)CC (stereo not drawn)	-8	85*	-7	·	3	17
Cc1ccc(-c2nnc(N3CCCCC3)c3ccccc23)cc1S(=O)(=O)N(C)C	18	38	29	17	11	16
Cc1cccnc1NC(=O)c1ccc([N+](=O)[O-])o1	-6	8	-10	17	-1	-13
Cc1c(C(=O)NCc2ccc(C(F)(F)F)cc2)sc(=O)n1Cc1ccc(S(=O)(=O)N(C)C)cc1	57*	68	19	·	·	32
CCN1/C(=C\c2ccc3cc(C)ccc3[n+]2CC)Sc2cc(C)c(C)cc21	64*	89*	38	73*	29	45
CCCN(C(=O)CCOc1ccc(C(C)(C)C)cc1)c1c(N)n(Cc2ccccc2)c(=O)[nH]c1=O	5	19	27	8	-7	-4
SMILES	TWEAK Fn14 block	Shn3 3UTR inh	Peg3 promoter	TRPM1 prom inh	EBV LMP1 NFkB	TROY NFkB inh
O=C(NCc1ccco1)c1ccccc1NS(=O)(=O)c1ccc(Cl)s1	2	0	17	20	5	7
CC(c1ccccc1)N1C(=O)c2cccnc2C1=O (stereo not drawn)	4	-3	7	-2	2	14
Cc1ccc(C(=O)NCCc2nnc3ccc(NCc4ccc5c(c4)OCO5)nn23)cc1	-14	10	10	9	7	16
Cc1noc(C)c1S(=O)(=O)Nc1ccc2c(c1)C(=O)N([C@H](C)CO)C[C@H](C)[C@@H](CN(C)S(=O)(=O)c1ccccc1)O2	-31	0	-9	3	1	-44
O=C(O)c1ccc(OS(=O)(=O)c2ccc(Cl)s2)cc1	-4	-3	14	0	-2	-1
O=C1Nc2cc(C(=O)NCCN3CCCCCC3)ccc2S/C1=C\c1ccccc1	3	16	94*	96*	0	-17
Cc1nn(-c2ccc(Cl)cc2)c(=O)c2ccccc12	-7	-82	-181	-11	-38	-38
CCCCn1c(NS(=O)(=O)c2ccc(C)cc2)c(S(=O)(=O)c2ccccc2)c2nc3ccccc3nc21	47	-22	-47	8	1	64*
COc1cc(/C=N/N2CCCCC2)cc(OC)c1O	-25	-5	29	11	6	7
O=C(CSCc1ccccc1)NNC(=S)Nc1cccc(Cl)c1Cl	64*	-28	-59	10	-4	·
CCCCCCc1cc2cc(S(=O)(=O)c3ccc(F)cc3)c(=O)oc2cc1O	22	3	43	-10	-7	51*
O=C(Nc1ccc(C(F)(F)F)cc1)N1CCN(c2ccnc3cc(Cl)ccc23)CC1	25	·	38	-2	29	58*
O=C(OCn1ncc(Br)c(Br)c1=O)c1ccccc1Cl	97*	97*	106*	89*	14	80*
Cc1cc(NC(=O)c2ccc(C)s2)n(-c2nc3ccccc3[nH]2)n1	2	16	31	-7	67*	-24
O=C(c1cc(-c2ccc(Cl)cc2Cl)on1)N1CCCCCC1	24	-50	-288	-46	-26	-1
Cc1c(CN2CCC(CO)(CCOc3ccccc3)CC2)c(=O)n(-c2ccccc2)n1C	-2	13	4	29	-1	-11
CCCC(=O)NCCc1nc2ccccc2n1C	-1	-1	6	2	-2	-26
CC1(C(=O)NS(=O)(=O)c2cccc(Cl)c2)CCN1C(=O)C1(c2ccc(Cl)cc2)CCC1 (stereo not drawn)	2	-1	3	·	·	8
Cc1cc(C)n2c(Nc3ccc4c(c3)OCCO4)c(-c3cc4ccccc4o3)nc2n1	97*	·	·	·	·	85*
Cc1ccc(-c2nc(N=Nc3ccc(O)cc3)n[nH]2)cc1	-6	-8	68*	-8	-21	-34
CC(C)Cc1nnc(NC(=O)c2ccc3c(c2)OCCO3)s1	46	25	-225	-78	-17	-2

Screens as filed in PubChem BioAssay.
